# Whole data set: some 8,300 sequences, median “log2 fold change of degron read counts, EGFP-low vs EGFP+ sorted cells (limma voom), compound-induced degradation” near -1.1, cut for the highest 2% near 3.2. For the sample, the highest values were picked, then their nearest neighbours and some sequences at random.
# T1: CRBN, Q96SW2
# T1 chain: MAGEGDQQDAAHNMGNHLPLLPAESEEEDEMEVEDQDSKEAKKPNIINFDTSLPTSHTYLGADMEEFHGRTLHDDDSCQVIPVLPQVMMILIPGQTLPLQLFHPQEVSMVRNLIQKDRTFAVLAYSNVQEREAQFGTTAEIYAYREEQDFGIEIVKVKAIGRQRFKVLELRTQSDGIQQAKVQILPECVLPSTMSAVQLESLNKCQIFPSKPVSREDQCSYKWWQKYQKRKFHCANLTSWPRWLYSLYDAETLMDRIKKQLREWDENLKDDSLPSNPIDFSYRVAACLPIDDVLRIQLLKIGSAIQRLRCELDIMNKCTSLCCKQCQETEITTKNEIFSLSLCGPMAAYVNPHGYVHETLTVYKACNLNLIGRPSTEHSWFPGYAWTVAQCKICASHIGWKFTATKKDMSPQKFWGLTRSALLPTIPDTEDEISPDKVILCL
# Target: T1, CRBN, Q96SW2
# Test: log2 fold change of degron read counts, EGFP-low vs EGFP+ sorted cells (limma voom), compound-induced degradation; higher = more compound-induced degradation of the degron-EGFP fusion; degrons are variants of IKZF1/3 zinc finger 2; compound dose not given here
# Details: Jurkat, 18 h
# [1] = compound: compound 19 (5-tert-butyl-thalidomide)
# [2] = compound: compound 22 (5-morpholino-thalidomide)
# [3] = compound: compound 33 (diphenyl IMiD analogue)
# 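Also: pooled lentiviral library of zinc finger degron-EGFP fusions in mCherry-positive Jurkat cells, FACS-sorted after compound exposure, with degron abundance counted by next-generation sequencing.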
Sequence,log2 fold change of degron read counts [1],log2 fold change of degron read counts [2],log2 fold change of degron read counts [3],log2 fold change of degron read counts (compound: thalidomide)
"FFCEQCGAIFTQKGNLLRHIKL [46F_47F_49E_50Q_52G_53A_54I_55F_67L_, Q9UKT9]",-0.0994,0.676,-1.15,-1.09
"LGCNQCGFSCTQKGNLLRHIKL [46L_47G_49N_50Q_52G_53F_54S_55C_67L_, Q9UKT9]",-1.87,-2.27,-1.97,-1.71
"FHCNQCGHDFTQKGNLLRHIKL [46F_47H_49N_50Q_52G_53H_54D_55F_67L_, Q9UKT9]",-2.36,-2.92,-3.64,-3.18
"FRCPICGRKFTQKGNLLRHIKL [46F_47R_49P_50I_52G_53R_54K_55F_67L_, Q9UKT9]",-1.49,-0.504,0.233,0.803
"FICNQCGRHFTQKGNLLRHIKL [46F_47I_49N_50Q_52G_53R_54H_55F_67L_, Q9UKT9]",-2.53,-2.91,-2.85,-2.39
"FRCDQCGAQFTQKGNLLRHIKL [46F_47R_49D_50Q_52G_53A_54Q_55F_67L_, Q9UKT9]",-2.54,-2.73,-1.77,-2.38
"FMCEQCGASFTQKGNLLRHIKL [46F_47M_49E_50Q_52G_53A_54S_55F_67L_, Q9UKT9]",-1.6,-1.45,1.54,-0.529
"FWCNQCGRCFTQKGNLLRHIKL [46F_47W_49N_50Q_52G_53R_54C_55F_67L_, Q9UKT9]",-1.48,-2.02,-1.83,-1.5
"LGCEICGFICTQKGNLLRHIKL [46L_47G_49E_50I_52G_53F_54I_55C_67L_, Q9UKT9]",0.761,-0.0429,-0.436,-0.337
"FQCEICGAWFTQKGNLLRHIKL [46F_47Q_49E_50I_52G_53A_54W_55F_67L_, Q9UKT9]",-1.84,-0.947,0.615,2.26
"FICEICGARFTQKGNLLRHIKL [46F_47I_49E_50I_52G_53A_54R_55F_67L_, Q9UKT9]",0.817,2.66,1.57,3.04
"FMCEICGARFTQKGNLLRHIKL [46F_47M_49E_50I_52G_53A_54R_55F_67L_, Q9UKT9]",-0.0205,-0.359,1.34,1.5
"FACEICGARFTQKGNLLRHIKL [46F_47A_49E_50I_52G_53A_54R_55F_67L_, Q9UKT9]",3.84,2.89,-0.685,1.16
"FDCEICGARFTQKGNLLRHIKL [46F_47D_49E_50I_52G_53A_54R_55F_67L_, Q9UKT9]",3.3,1.74,0.651,2.27
"FHCEICGARFTQKGNLLRHIKL [46F_47H_49E_50I_52G_53A_54R_55F_67L_, Q9UKT9]",2.72,2.42,0.44,0.706
"FLCEICGARFTQKGNLLRHIKL [46F_47L_49E_50I_52G_53A_54R_55F_67L_, Q9UKT9]",0.574,-1.16,-0.0449,2.33
"FYCEICGARFTQKGNLLRHIKL [46F_47Y_49E_50I_52G_53A_54R_55F_67L_, Q9UKT9]",3.7,3.37,2.11,1.8
"FRCEICGARFTQKGNLLRHIKL [46F_47R_49E_50I_52G_53A_54R_55F_67L_, Q9UKT9]",-0.586,-0.873,-0.311,0.853
"FVCEICGARFTQKGNLLRHIKL [46F_47V_49E_50I_52G_53A_54R_55F_67L_, Q9UKT9]",1.67,2.43,1.02,3.07

# Source: the supplement of paper PMC12645437, “Orthogonal IMiD-Degron Pairs Induce Selective Protein Degradation in Cells” (ACS Chemical Biology, 2025)
